Compound activity (PubChem BioAssay)
Only some compounds are listed: those with a hit (about 2.5% of all), similar ones and a draw of the others.
Cruzain inh Det = blocks cruzain activity in presence of Triton detergent. P25779. 200,000 tested, 0.43% active. purified cruzain, Z-FR-AMC fluorescence, 0.01% Triton. Potency, µM, without a hit: max response, negative = inhibition, usual class: inhibitors;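 also: plate controls were neutral wells for no effect and buffer without enzyme for full effect; nearly all actives have a fitted effect of over 40% in size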
Target sequence (P25779 123-467 limits assumed): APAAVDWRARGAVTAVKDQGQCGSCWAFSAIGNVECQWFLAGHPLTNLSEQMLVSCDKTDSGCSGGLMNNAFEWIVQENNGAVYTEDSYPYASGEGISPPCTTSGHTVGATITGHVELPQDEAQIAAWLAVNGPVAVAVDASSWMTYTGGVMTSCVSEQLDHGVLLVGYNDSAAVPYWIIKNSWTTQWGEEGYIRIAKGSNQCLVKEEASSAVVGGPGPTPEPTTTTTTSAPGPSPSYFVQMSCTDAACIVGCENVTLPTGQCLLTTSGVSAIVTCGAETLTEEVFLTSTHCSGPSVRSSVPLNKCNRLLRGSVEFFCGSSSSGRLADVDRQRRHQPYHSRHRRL
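Cruzain (1.5 nM) preincubated 15 min at RT with compound in 100 mM sodium acetate pH 5.5, 5 mM DTT, 0.01% Triton X-100. Reaction started with 2 uM Z-FR-AMC; AMC fluorescence (ex 360/em 450 nm) change over 60 s gave rate.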
Cruzain inh noDet = blocks cruzain activity in detergent-free assay; Potency, µM, for inactives: max response, negative = inhibition, actives largely listed as inhibitors; purified cruzain, Z-FR-AMC fluorescence, no detergent; 200,000 tested, 2.3% active; P25779;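 also: plate controls were enzyme without inhibitor for no effect and buffer without enzyme for full effect; nearly all actives have a fitted effect of over 40% in size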
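Purified cruzain at 1.5 nM, pre-incubated 15 min with compound at room temperature in 100 mM sodium acetate pH 5.5, 5 mM DTT, 0.00005% Triton X-100. Reaction started with 2 uM Z-FR-AMC; AMC fluorescence increase over 60 s gives rate.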
Starred values were filed as active, the others as inactive; ? = inconclusive. Calls follow the shape of the dose curve; as a rule, active = well fitted curve in the direction sought with a large enough effect; inconclusive = small, poorly fitted or top-dose-only effect, or another doubt; inactive = no such curve, though single readings can be large; an effect the other way counts as inactive or inconclusive. Potency is read from the fitted curve at half-maximal effect.

SMILES | Cruzain inh Det | Cruzain inh noDet
COc1ccc(-c2cc(C(=O)Nc3cccc(C(C)=O)c3)no2)cc1 | 0% | 20µM*
CCc1cc(C(=O)N=Nc2c(O)[nH]c3ccc([N+](=O)[O-])cc23)c2ccccc2n1 | -14% | -27%
O=C(CS(=O)(=O)c1ccc(Cl)cc1)Nc1nc2ccc(Br)cc2s1 | -3% | 7.9µM*
O=C(Nc1ccc(F)cc1F)c1cc2ccc3cccnc3c2[nH]1 | -2% | 25µM*
COc1ccc(/C=c2\sc3nc(-c4ccccc4)c(-c4ccccc4)n3c2=O)cc1OC | -19% | ?
O=C(Nc1nnc(C2CC2)s1)c1cc(S(=O)(=O)N2CCN(c3ccccc3)CC2)ccc1Cl | 3% | ?
Cc1ccc(NC(=S)N2CCCC(c3nc4ccc(C)cc4[nH]3)C2)c(C)c1 (centres undefined) | ? | -26%
Cc1cc(C)c(NC(=O)CN2C(=O)CCn3nc(-c4cccn4C)cc32)c(C)c1 | 0% | ?
O=C(COc1ccc(Cl)cc1)Nc1cc(S(=O)(=O)N2CCCCC2)ccc1N1CCCCC1 | -2% | 16µM*
CC(C)c1ccc(CN(Cc2ccco2)c2cnc(S(C)(=O)=O)nc2C(=O)Nc2ccc(F)cc2)cc1 | -3% | 16µM*
COc1cccc2sc(N3CCN(C(=O)CCS(=O)(=O)c4ccc(F)cc4)CC3)nc12 | -2% | 20%
Cc1ccc(NC(=O)c2nc(S(C)(=O)=O)ncc2N(Cc2ccco2)Cc2ccccc2F)c(C)c1 | -3% | 1%
CC(=O)N1CCC2(CC1)CCN(c1ccc(-c3ccccc3)cc1)CC2 | -3% | ?
O=c1[nH]c2cc(Cl)ccc2c(O)c1-c1ccc(Oc2ccccc2)cc1 | 2% | 10µM*
NC(=S)N/N=C/c1ccc(-c2cc(Cl)cc(Cl)c2)o1 | 4.5µM* | 10µM*
COc1ccc(CCNC(=O)c2cc3c(s2)-c2ccccc2OC3)cc1OC | -25% | ?
O=C(CNC(=O)c1ccc([N+](=O)[O-])cc1)N/N=C\c1ccc(OC(=O)c2ccccc2)cc1 | -10% | 7.9µM*
O=C(COC(=O)/C=C/c1ccccc1[N+](=O)[O-])Nc1ccc(OC(F)F)cc1 | -1% | -21%
CCNc1ncc2nc(-c3cccc(C#N)c3)c(=O)n(Cc3cccc(OC)c3)c2n1 | 4% | -3%
CCOc1ccc(NC(=O)c2cnn(-c3ccc(C)c(Cl)c3)c2C2CCNCC2)cc1 | -1% | -5%
CCCNC(=O)c1cc2c3ccccc3n(C)c2s1 | -18% | -2%
C/C(=N/NC1=NCCN1)c1cn(C2=NCCN2)nc1C | -2% | 13%
COc1ccc(C(=O)COC(=O)C(Cc2c[nH]c3ccccc23)NC(=O)c2ccc(C(C)(C)C)cc2)cc1 (centres undefined) | -1% | 13µM*
CCCCCN1C(C(=O)c2ccccc2)=C(NC(C)=O)c2ccccc2S1(=O)=O | -11% | 4%
FC(F)(F)c1cc(NC(=S)Nc2ccc3ccccc3c2)cc(C(F)(F)F)c1 | -1% | -5%
SMILES | Cruzain inh Det | Cruzain inh noDet
O=S(=O)(N/N=C\c1cn(-c2ccccc2)nc1-c1ccccc1)c1ccccc1 | -3% | ?
CC1=NN(C(N)=S)C(=O)C1N=Nc1ccccc1C (centres undefined) | ? | 25µM*
Cc1ccc(C(=O)N/C(=C/c2ccco2)C(=O)OCN2C(=O)c3ccccc3C2=O)cc1 | 0.35µM* | 0.4µM*
Cc1ccc2c(c1)C(=O)C(=O)N2Cc1ccc(OCCC(C)C)cc1 | 1% | -14%
COc1ccc(C2Nc3ccc4ccccc4c3-c3c2c(=O)oc2ccccc32)cc1 (centres undefined) | 6% | 10µM*
CN1CCN(c2ncc3c(n2)CCN(Cc2ccc(Br)s2)C3)CC1 | -3% | 3%
CCCC1(C(=O)OC)C=C2C(=C(C)C(=O)C2C)CN1 (centres undefined) | 2% | -5%
CC[C@]1(O)C[C@@H]2CN(CCc3c([nH]c4ccccc34)[C@](C(=O)OC)(c3cc4c(cc3OC)N(C)[C@H]3[C@](O)(C(=O)OC)[C@@H](C(=O)OC)[C@@]5(CC)C=CCN6CC[C@@]43[C@@H]65)C2)C1 | -1% | -3%
COc1ccccc1-c1cc(C(=O)Nc2sc3c(c2C#N)CCC(C)C3)c2ccccc2n1 (centres undefined) | 1% | 3.2µM*
COc1ccc(Nc2ccc3cc(S(=O)(=O)N4CCCC4)ccc3n2)cc1Cl | -4% | 25µM*
COc1ccc(S(=O)(=O)Nc2cccc(S(=O)(=O)N3CCCCCC3)c2)cc1 | -5% | 2%
Cc1ccc(C)c(NC(c2ccccc2)c2nnc(-c3ccccc3F)o2)c1 (centres undefined) | -2% | 4%
Cc1ccc(CNC(=O)[C@H](C)[C@@H]2C[C@@]2(C)[C@@H](NC(=O)OCc2ccccc2)c2ccccc2)o1 | -8% | -8%
Cc1cc(C)cc(-n2c(SCC(=O)Nc3ccc4c(c3)OCCO4)nc3c([nH]c4ccccc43)c2=O)c1 | 0% | ?
O=C(Nc1nc(-c2ccc(S(=O)(=O)N3CCOCC3)cc2)cs1)c1ccccc1 | -6% | -15%
Cc1ccccc1S(=O)Cc1ccc(C(=O)NC2CCCCCC2)o1 (centres undefined) | -16% | -14%
CCOc1ccccc1Nc1ccc(N)cc1S(=O)(=O)O | -2% | 10%
COc1ccc(C(=O)COC(=O)c2cccc(NC(=O)c3ccc(OC)c(OC)c3)c2)cc1 | -3% | ?
CCCCn1c2ccc(F)cc2c2nnc(SCCN3CCCCC3)nc21 | 16µM* | ?
Cc1nn(-c2ccccc2)c2nc(C3CC3)cc(C(=O)Nc3ccc(F)cc3)c12 | -2% | -14%
